# Measurements published in PubChem BioAssay (NCI).
# “And” between values parts separate entries of the source, which are not always exact repeats. Identical values can stand only once. About 79,000 compounds went through this panel and 15% of them were active in at least one assay; those are over-represented in the sample as a whole. The source holds several records for some structures; these can differ, active in one and inactive in another. The source made the active and inactive calls. No stated cut-off is given here; in the data, active means growth inhibition above about 70%; inactive means the rest.
# Test: NCI Yeast Anticancer Drug Screen. Data for the mec2-1 strain (AID 157)
# Conditions: S. cerevisiae mec2-1 strain, stronger effect = higher value
# Description: Growth inhibition of yeast strains with defined genetic alterations is measured as a screen for potential anti-cancer activity. Selected strains with alterations in DNA damage repair or cell cycle control were exposed to compounds and growth inhibition was measured relative to vehicle treated controls. The strain used in this assay is mec2-1
# [1] = at 5.0 µM (retest, dose inferred, filed as 0.5)
# [2] = at 50.0 µM (retest, dose inferred, filed as 5.0)
Compound,growth inhibition [1],growth inhibition [2],growth inhibition (at 50.0 µM)
COc1cccc2c1C(=O)c1c(O)c3c(c(O)c1C2=O)C[C@@](O)(C(=O)CO)C[C@@H]3OC1CC(N)C(O)C(C)O1 (some centres not stated),41% (inactive) and 20% (inactive) and -6% (inactive),99% (active) and 82% (active) and -16% (inactive),93.7% (active) and 52.2% (inactive) and -26% (inactive)
CCOC(=O)C1=C(C(=O)c2ccc(C)cc2)C(c2cccc([N+](=O)[O-])c2)C(C(=O)c2ccc(C)cc2)=C(C(=O)OCC)N1,3% (inactive),69% (inactive),78% (active)
C#CC(C)(C)OC(=O)Nc1ccccc1,-14% (inactive),62% (inactive),9.3% (inactive) and 43.6% (inactive)
O=c1c(Cl)c(Cl)cnn1-c1ccccc1,1% (inactive),22% (inactive),45% (inactive) and -8.9% (inactive)
O=c1c(Cl)c(Cl)cnn1CCCl,9% (inactive),48% (inactive),17.6% (inactive)
CC[C@](O)(CC(=O)O[C@H]1C(=O)O[C@@H]2C[C@H]3C(C)=CC(=O)[C@@H](O)[C@]3(C)[C@H]3[C@@]4(O)OC[C@]32[C@@H]1[C@@H](C)[C@H]4O)C(C)C,35% (inactive),98% (active),91.7% (active)
CCN1CCC(O)(/C=C/c2ccc(C)cc2)C(C(=O)/C=C/c2ccc(C)cc2)C1 (configuration not stated),15% (inactive),99% (active),91.4% (active)
Cc1cc2c(c(Br)c1O)Oc1c(cc(C)c(O)c1Br)C21OC(=O)c2ccccc21,42% (inactive),99% (active),93% (active)
Cc1ccnc2c1c(=O)c1ccccc1n2C,4% (inactive),28% (inactive),60.2% (inactive)
O=Cc1cc([N+](=O)[O-])ccc1O.[Eu],46% (inactive),69% (inactive),86.1% (active)
Nc1nc(-c2ccccn2)cc2ccccc12,25% (inactive),76% (active),-11.2% (inactive)
CCCCCCCCCCCCCC1=NCC(c2ccc3ccccc3c2)O1 (configuration not stated),-4% (inactive),-2% (inactive),4.95% (inactive)
CC(C)(Cc1nocc1C(C)(C)CC#N)c1cc(CC(C)(C)C2(C)OCCO2)no1,0% (inactive),-1% (inactive),9.45% (inactive)
CC(=O)OCC(OC(C)=O)C(OC(C)=O)C(OC(C)=O)C(OC(C)=O)C(/C=N/Nc1ccccc1)=N/Nc1ccccc1 (configuration not stated),4% (inactive) and 1% (inactive),68% (inactive) and -7% (inactive),48.1% (inactive) and 4.7% (inactive)
